Test results taken from PubChem BioAssay AID488940 (National Center for Advancing Translational Sciences (NCATS), 2010).
The source made the active and inactive calls. Calls follow the shape of the full dose curve.

Each compound was assayed against DNA repair nuclease/redox regulator APEX1 (Homo sapiens) (UniProt P27695) (assay: Radiotracer Incision Assay (RIA) for Inhibitors of Human Apurinic/apyrimidinic Endonuclease 1 (APE1)). Conditions: Recombinant APE1, radiolabeled AP-DNA incision, gel.
From the text: The apurinic/apyrimidinic endonuclease APE1 is the primary mammalian enzyme responsible for the removal of abasic (or AP) sites in DNA and functions centrally in the base excision DNA repair (BER) pathway. […] Thus, targeting APE1 could improve the efficacy of current treatment paradigms by promoting selective sensitization or protection of diseased and normal cells, respectively. This secondary Radiotracer Incision Assay was implemented to validated hits from the primary screen (AID 2517).
Recombinant wild type APE1 protein was purified as previously described (Erzberger et al., NAR, 1998). Fifty pg of APE1 (~140 pM) was incubated without (positive control containing 1% DMSO) or with 100 microM of the indicated inhibitor at room temperature in RIA buffer (50 mM Tris pH 7.5, 25 mM NaCl, 1mM MgCl2, 1 mM DTT, 0.01% Tween -20) for 15 min. One-half pmol of 32P 5'-radiolabeled AP-DNA substrate (18 mer) was added to a 10 microL final volume (see Wilson et al., JBC, 1995), and the reactions were incubated at 37 °C for 5 min and stopped by adding stop buffer (0.05% Bromophenol blue/ Xylene cyanol dissolved in 95% formamide, 20 mM EDTA) and heating at 950C for 10 min. Intact substrate was separated from incised product on a 15% polyacrylamide denaturing gel in tris boric acid EDTA buffer. Following electrophoresis, the gel was subjected to standard phosphoimager analysis using the ImageQuant 5.2 software, and the percent incision activity (amount of substrate converted to product) was calculated.

DNA repair nuclease/redox regulator APEX1 (Homo sapiens), sequence (P27695 whole entry, looked up): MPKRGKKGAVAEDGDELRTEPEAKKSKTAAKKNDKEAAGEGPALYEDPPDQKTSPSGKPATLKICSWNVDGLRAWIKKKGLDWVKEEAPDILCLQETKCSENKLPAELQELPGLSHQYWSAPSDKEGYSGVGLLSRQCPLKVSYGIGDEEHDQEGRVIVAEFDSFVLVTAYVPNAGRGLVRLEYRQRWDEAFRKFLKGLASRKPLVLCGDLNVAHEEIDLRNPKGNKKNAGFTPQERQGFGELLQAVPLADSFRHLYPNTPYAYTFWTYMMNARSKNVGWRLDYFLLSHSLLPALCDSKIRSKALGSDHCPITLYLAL

Compound	Potency
CC(=O)Nc1sc2c(c1-c1nc3ccccc3s1)CCS(=O)(=O)C2	77 µM (active)
O=C(Nc1sc2c(c1-c1nc3ccccc3s1)CCNC2)C(F)F	4 µM (active)
CC(=O)Nc1sc2c(c1-c1nc3ccccc3s1)CCCNC2	7 µM (active)
CC(=O)Nc1sc2c(c1-c1nc3ccccc3s1)CCN(C(C)C)C2	19 µM (active)
CC(=O)Nc1sc2c(c1-c1nc(-c3ccccc3)cs1)CCN(C(C)C)C2	3 µM (active)
CC(=O)Nc1sc2c(c1-c1nc3ccccc3s1)CCCN(C(C)C)C2	14 µM (active)
CC(=O)Nc1sc2c(c1-c1nc3ccccc3s1)CCN(C(C)=O)C2	5 µM (active)
CC(=O)Nc1sc2c(c1-c1nc3ccccc3s1)CCNC2	5 µM (active)
CC(=O)Nc1sc2c(c1-c1nc3ccccc3s1)CN(C(C)C)C2	4 µM (active)
CC(=O)Nc1sc2c(c1-c1nc3ccccc3s1)CCN(C)C2	5 µM (active)
CC(=O)Nc1sc2c(c1-c1nc3ccccc3s1)CCN(C(C)C)CC2	13 µM (active)
CC(=O)Nc1sc2c(c1-c1nc3ccccc3o1)CCN(C(C)C)C2	13 µM (active)
